Experimental data published in PubChem BioAssay (Tox21).
Inconclusive results are not listed. A call without a number means that no potency is given here. Values without a mark were called inactive. Active and inactive are the calls of the source. The call rests on the fitted dose curve.

Target: Beta-2 adrenergic receptor (Homo sapiens) (UniProt P07550)
Assay: Adrenergic beta2 receptor (ADRB2) small molecule agonists, cell-based qHTS assay (AID 1963593);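 further: CHO cells stably overexpressing human ADRB2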
In short: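 CHO cells stably over-expressing ADRB2 were plated overnight at 37C, then dosed with compounds plus a stimulation mix containing 100uM IBMX and 25uM Ro-20-1724 for 0.5hr at room temperature. cAMP was measured by HTRF competition, 1hr.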

Chain of Beta-2 adrenergic receptor (Homo sapiens) (P07550 whole entry, looked up): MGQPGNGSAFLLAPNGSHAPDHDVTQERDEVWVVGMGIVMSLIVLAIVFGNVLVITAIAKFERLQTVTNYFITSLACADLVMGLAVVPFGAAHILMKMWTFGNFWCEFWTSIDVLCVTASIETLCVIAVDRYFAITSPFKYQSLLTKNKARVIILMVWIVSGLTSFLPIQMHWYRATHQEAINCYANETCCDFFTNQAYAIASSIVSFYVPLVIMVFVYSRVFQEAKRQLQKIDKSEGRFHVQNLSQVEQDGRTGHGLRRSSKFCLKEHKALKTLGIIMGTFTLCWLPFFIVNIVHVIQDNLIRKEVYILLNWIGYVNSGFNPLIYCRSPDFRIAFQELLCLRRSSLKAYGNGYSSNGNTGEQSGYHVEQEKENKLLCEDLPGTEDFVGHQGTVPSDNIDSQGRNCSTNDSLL

With `C/C=C/C(=O)CC` the Potency was “inactive”.

With `CN(C)CCCOC1(Cc2ccccc2)CCCCCC1` the Potency was “inactive”.

For `Cc1cc(NS(=O)(=O)c2ccc(N)cc2)nc(C)n1`, the Potency was “inactive”.

For `CC(C)CC(C)CC(C)CC(C)COC(=O)c1ccccc1C(=O)OCC(C)CC(C)CC(C)CC(C)C` (stereo not given), the Potency was “inactive”.

`CC(C)(C)C(=O)OCOC(=O)[C@@H]1N2C(=O)[C@@H](NC(=O)[C@H](N)c3ccccc3)[C@H]2SC1(C)C` was tested, and the Potency was “inactive”.

With `CO/N=C(\C(=O)O)c1csc(NC(=O)CCl)n1` the Potency was “inactive”.

`CO[Si](C)(OC)c1ccccc1` was tested, and the Potency was “inactive”.

For `COc1ccc2[nH]c(S(=O)Cc3ncc(C)c(OC)c3C)nc2n1` (stereo not given), the Potency was “inactive”.

With `CCOc1cc(OCC)c(C(C)=O)cc1OCC` the Potency was “inactive”.

For `O=C1c2ccccc2C(=O)N1CCl`, the Potency was “inactive”.

For `CC(C)=CCC[C@@](C)(O)[C@H]1CC=C(C)CC1`, the Potency was “inactive”.

`C=CCOc1nc(OCC=C)nc(OCC=C)n1` was tested, and the Potency was “inactive”.

With `CN1CCN(Cc2cc(-c3ccc4[nH]c(=O)oc4c3)co2)[C@@H](c2ccc(F)cc2)C1` the Potency was “inactive”.

`O=C1OCCN1/N=C/c1ccc([N+](=O)[O-])o1` was tested, and the Potency was “inactive”.

In the case of `NC(=O)C(=O)N/N=C/c1ccc([N+](=O)[O-])o1`, the Potency is reported as “inactive”.

In the case of `NNc1nc(-c2ccc([N+](=O)[O-])cc2)cs1`, the Potency is reported as “inactive”.

`CCOC(=O)OCC/C(SC(=O)OCC)=C(\C)N(C=O)Cc1cnc(C)nc1N` was tested, and the Potency was “inactive”.

For `COc1ncnc(NS(=O)(=O)c2ccc(N)cc2)c1OC`, the Potency was “inactive”.

In the case of `O=C1CCCN1CCO`, the Potency is reported as “inactive”.

`CC1(c2ccccc2)OC(C(=O)O)=CC1=O` (stereo not given) was tested, and the Potency was “inactive”.

In the case of `C[C@H]1C[C@H]2[C@@H]3CCC4=CC(=O)C=C[C@]4(C)[C@@]3(F)[C@@H](O)C[C@]2(C)[C@@]1(O)C(=O)COP(=O)(O)O`, the Potency is reported as “inactive”.

With `Cc1ccc2c(c1[N+](=O)[O-])C(=O)c1ccccc1C2=O` the Potency was “inactive”.

With `Cc1ccnc2ccccc12` the Potency was “inactive”.

`O=C1CCC(C2CCCCC2)CC1` was tested, and the Potency was “inactive”.

In the case of `Nc1[nH]c(=O)ncc1F`, the Potency is reported as “inactive”.

In the case of `CCCCCCCCCCCC(=O)NCCCN(C)C`, the Potency is reported as “inactive”.

For `CCC(=O)C(=O)CC`, the Potency was “inactive”.

For `ClCCl`, the Potency was “inactive”.

`C[C@@H]1C[C@H]2[C@@H]3CCC4=CC(=O)C=C[C@]4(C)[C@@]3(F)[C@@H](O)C[C@]2(C)[C@@]1(O)C(=O)COP(=O)(O)O` was tested, and the Potency was “inactive”.

With `Cc1ccc(C=O)s1` the Potency was “inactive”.

For `O=Cc1ccccc1[N+](=O)[O-]`, the Potency was “inactive”.

`Nc1c(Cl)cc(Cl)cc1Cl` was tested, and the Potency was “inactive”.

Work on `NCCCNCCSP(=O)(O)O` yielded an activation of -33.3% [at 8.39 µM].

For `C=C(C)C(=O)OCC[N+](C)(C)C`, the Potency was “inactive”.

In the case of `CCCc1nn(C)c2c(=O)[nH]c(-c3cc(S(=O)(=O)N4CCN(C)CC4)ccc3OCC)nc12`, the Potency is reported as “inactive”.

For `O=NN(CCCl)C(=O)NCCCl`, the Potency was “inactive”.

`O=C(N[C@@H](Cc1ccccc1)[C@@H](O)C(=O)N1C[C@@H](O)[C@@H](O)C1)c1cc2cc(Cl)ccc2[nH]1` was tested, and the Potency was “inactive”.

`CCCCC(=O)OCC(=O)[C@H]1[C@H](C)C[C@H]2[C@@H]3C[C@H](F)C4=CC(=O)C=C[C@]4(C)[C@@]3(F)[C@@H](O)C[C@@]21C` was tested, and the Potency was “inactive”.

`Cc1c(C)c2c(c(C)c1O)CC[C@@](C)(CCC[C@H](C)CCC[C@H](C)CCCC(C)C)O2` was tested, and the Potency was “inactive”.

With `CCCCCCCCc1ccc(S(=O)(=O)O)cc1` the Potency was “inactive”.

`CC(=O)Nc1ccccc1C` was tested, and the Potency was “inactive”.

`N=C1N=C(N)c2ccccc21` was tested, and the Potency was “inactive”.

For `Brc1ccc(-c2ccccc2)cc1`, the Potency was “inactive”.

For `CC/C=C\CCOC(=O)c1ccccc1O`, the Potency was “inactive”.

In the case of `CNCCc1ccccn1`, the Potency is reported as “inactive”.

`CCOC(=O)c1ccc(NC(=O)CN2CCCCC2)cc1` was tested, and the Potency was “inactive”.

`COCCCCCCCCOCCC[Si](C)(O[Si](C)(C)C)O[Si](C)(C)C` was tested, and the Potency was “inactive”.

In the case of `O=C(CCOCCOCCOCCOCCC(=O)Nc1c(I)cc(I)c(C(=O)O)c1I)Nc1c(I)cc(I)c(C(=O)O)c1I`, the Potency is reported as “inactive”.

With `O=C(O)P(=O)(O)O` the Potency was “inactive”.

For `CO[C@H]1O[C@H](CO)[C@@H](O)[C@H](O)[C@H]1O`, the Potency was “inactive”.
